Our source for the INHIBITION values is ChEMBL document CHEMBL4513216, “Probing the Open Global Health Chemical Diversity Library for Multistage-Active Starting Points for Next-Generation Antimalarials” (ACS Infect Dis, 2020).

Screen size: about 65,000 compounds; about 2,100 (3.2%) showed an effect of 50% or more. The median lay at about -52%. The list comes from a sample in which strong results are over-represented; it also holds similar structures and randomly drawn compounds.

In this assay the test system is Plasmodium falciparum. Nature of the assay: Screen against P. falciparum Asexual Blood Stage (ABS), at 5uM. Format: functional, Dd2. The conditions noted are these: tested at 5 uM.
As to `CC(C)c1cccc(NC(=O)Cn2c(=O)n(C)c(=O)c3sccc32)c1`, the INHIBITION is -34.2%.

On to `CCn1cnnc1CNC(=O)N1CCN(c2ccccc2Cl)CC1`, for which the INHIBITION is -79.9%. Next, `COc1cccc(C(O)CNC(=O)CC2CCCCC2)c1` (stereo unspecified): -143%. Under `Cc1nc(O)cc(C2CCN(Cc3cccc(F)c3F)C2)n1` (stereo unspecified) stands -81.4%; under `c1ncc(Nc2nccc(C3CCCCN3CC3CCCCC3)n2)cn1` (stereo unspecified), 52%. Next, `CCN1CCN(C2CCN(Cc3nnc(C(C)(C)C)o3)CC2)C1=O`: -29.7%.

As to `CCc1nc(C2CCCN2CC(=O)NCCOc2ccccc2)no1` (stereo unspecified), the INHIBITION was 58.6%. `Fc1ccc(CN2CCC3(CC2)CCN(c2ncccn2)CC3)cc1`: the INHIBITION was determined as 55%. Next, `Cc1nccc(-c2cccc(-c3ccn(CC4CCNC4)n3)c2)n1` (stereo unspecified): -137%. Next, `NCC(=O)N1CCC(c2cccc(Oc3ccccc3)n2)CC1`: -20.5%; `c1ccc(C2CCCN(c3ncnc4c3CCNC4)CC2)cc1` (stereo unspecified): 61.2%. Next, `CO[C@@H]1CCN(Cc2cccs2)[C@H]1Cc1ccncc1`: -27.7%.

For `CNCC(=O)N1CCC(c2ccnc(Nc3ccc(C)cn3)n2)C1` (stereo unspecified), the INHIBITION was -163%.

On to `O=C(N1CCCC1)N1CCC2(CCCN(CCOc3ccccc3)C2)C1` (stereo unspecified), for which the INHIBITION was -1.79%. `Cn1cc(C(=O)N2CCCC(c3cnccn3)C2)cn1` (stereo unspecified): the INHIBITION was -55.6%. With `CN(C)S(=O)(=O)N1CCCC(c2nccnc2-c2cccc(Cl)c2)C1` (stereo unspecified), the INHIBITION is given as -85.8%. Next, `O=S(=O)(N1CCCC1)N1C[C@@H](c2cccc(F)c2)[C@@H]2NCCCCC[C@H]21`: 25.3%; `Cc1nc(CN2CCCC(N(C)CCCc3ccccc3)C2)no1` (stereo unspecified): -0.463%. Next, `Fc1cccc(CN2C[C@@H]3COC[C@]3(COCc3ccncc3)C2)c1`: -28.5%.

In the case of `Cc1nc(C)n(CC2CCCN2CC(=O)Nc2c(C)n[nH]c2C)n1` (stereo unspecified), the INHIBITION is recorded as 35%.

For `CN(Cc1cccc(CCN)c1)Cc1cccc2ncccc12`, the INHIBITION is on record as 60.4%. Under `COc1ccc(NC2CCc3c2[nH]c(=O)n(C2CCCCC2)c3=O)cc1` (stereo unspecified) stands -98.2%; under `Cn1nc(CNC(=O)c2ccc3nsnc3c2)c2c1CCOC2`, -37.5%. Under `CCOCCCC(=O)NCC(c1ccccc1)N1CCc2sccc2C1` (stereo unspecified) stands -59.8%; under `CC1CCN(C(=O)C(C)N2CCN(c3nccs3)CC2)CC1` (stereo unspecified), -55.4%. Next, `CCCc1ccc(OCCNCc2ccco2)c(OC)c1`: 51.5%; `Cc1ccc(CN2Cc3ccccc3OC3(CCC(CO)CC3)C2)s1` (stereo unspecified): -106%. For `CCN1CCC2(C=C(C(=O)N(C)C)c3ccccc32)CC1`, the INHIBITION was determined as -0.272%. As to `CCC[C@@H]1CN(Cc2cc3c(cc2OC)OCO3)C[C@H]1C(=O)O`, the INHIBITION is reported as -43.7%. Next, `O=S1(=O)NC(c2ccnc(N3CCOCC3)n2)=Nc2ccccc21`: -15.8%; `Cc1occc1C(=O)N1CC[C@H]2C[C@@H](c3nnc(C4CC4)o3)O[C@@H]2C1`: -11.7%; `Cc1cnn(CCNCC(O)COc2ccc(Cl)cc2)c1` (stereo unspecified): -16.9%. In the case of `O=C(c1cscn1)N1CCC2(CCCN(CCOc3ccccc3)C2)C1` (stereo unspecified), the INHIBITION was determined as 53.5%. Next, `O=C(NC1CCC1)C1=NOC2(CCN(Cc3ccco3)C2)C1` (stereo unspecified): -31.3%. Under `Cc1cccc(CNCC2(O)CCCN(CC3CCCCC3)C2=O)n1` (stereo unspecified) stands -3.18%.

`COc1ccc(NC(C)c2nnnn2-c2ccccc2)cc1F` (stereo unspecified): the INHIBITION is reported as -2.6%. Under `COCC1CN(C(=O)Cc2ccccn2)Cc2ncnn2C1` (stereo unspecified) stands -70.5%; under `CCc1cc(N2CCCNCC2)n2nc(C)c(C)c2n1`, 54.5%; under `Cc1ccc(C(CNCc2cccnc2)N2CCOCC2)s1` (stereo unspecified), -0.0343%. Next, `CCc1noc(CN(CC)Cc2cc3ccc(F)cc3[nH]c2=O)n1`: -9.14%; `CN1CC2(CCN(CC3CC3)CC2)COc2ccccc2S1(=O)=O`: 52.5%. Under `CN1CCCN(c2nc(C3CC3)ns2)CC1` stands -0.753%; under `CC(C)C(NC(N)=O)C(=O)NCc1ccc(N2CCCC2)nc1` (stereo unspecified), -34.4%; under `Cc1n[nH]cc1CNC(=O)Nc1cccc(OCC(F)(F)F)c1`, -31.6%. With `CC(C#N)CSc1ccccc1NCC(=O)NC1CCCCC1` (stereo unspecified), the INHIBITION is -56.9%. Next, `CC(C)C(=O)N1CCC(C2C(=O)Nc3ccccc32)CC1` (stereo unspecified): -81.3%. For the compound `N[C@@H]1c2ccccc2C2(CCN(c3cccc(C(F)(F)F)n3)CC2)[C@H]1O`, the INHIBITION is on record as -35.9%. Under `Cn1cc(CNC2CCc3c(ccc(=O)n3Cc3cccnc3)C2)cn1` (stereo unspecified) stands -48.3%; under `O=C(Cc1ccc2c(c1)OCC2)Nc1nc[nH]n1`, -116%; under `CS(=O)(=O)CCNC(=O)c1ccc(-c2ccco2)[nH]c1=O`, -78.3%. Under `CC1=N[C@@]2(CC[C@@H]3CN(Cc4ccccc4F)C[C@@H]32)C(=O)N1CC1CC1` stands 67.6%; under `CC(C)NC(=O)C1CCN(C(C)C(=O)N2CCc3sccc3C2)CC1` (stereo unspecified), -14.7%. Under `Fc1cccc(-n2cc(CN3CCCCC3CCn3ccnc3)cn2)c1` (stereo unspecified) stands 68.9%. As to `CC(C)c1nn(C)c(Cl)c1CNCc1cccnc1N(C)C`, the INHIBITION was -8.45%. As for `O=C(c1ccc(COc2ccc(Cl)cc2)o1)N1N=CCC1(O)C(F)(F)F` (stereo unspecified), the INHIBITION was -121%. Turning to `Cc1nc(N2CCC(C)CC2)ncc1-c1cc(O)nc(N2CCCC2)n1`, the INHIBITION is -113%. Consider `CCN(C(=O)CN1CCCC1c1ccc(OC)cc1)c1ccccc1` (stereo unspecified), for which the INHIBITION is reported as 18.8%.

`CC(Cn1ccnc1)NC(=O)C1(c2ccc(F)cc2)CCCC1` (stereo unspecified): the INHIBITION was -16.4%. Under `CC(C)C(NCc1ccc(Cn2cncn2)cc1)c1ccccc1` (stereo unspecified) stands 50.1%. Next, `CCc1noc(C2CCCCN2C(=O)c2cc(C)oc2C)n1` (stereo unspecified): -14.9%; `c1coc(CN2CCC3(CCOCC3COCC3CC3)CC2)c1` (stereo unspecified): 62.3%; `Cc1cc(CN2C[C@@H](C)[C@@]3(CCN(C)C3=O)C2)oc1C`: -1.06%.

In the case of `COCC(=O)N1CCC2(CC1)CN(c1ccsc1)C(=O)CO2`, the INHIBITION is -11.6%.

As to `Cc1ccccc1C(C(=O)NCCSC(C)C)N(C)C` (stereo unspecified), the INHIBITION is recorded as 50.3%.

As for `Cc1n[nH]c(C2CN(C(=O)c3ccco3)CCO2)n1` (stereo unspecified), the INHIBITION is listed as -132%. Next, `CC(C(=O)N1CCCN(Cc2ccc(C#N)cc2)CC1)n1ccnc1` (stereo unspecified): -20.3%.
